An excerpt weighted towards active compounds, which were near 0.9% of everything screened.
RXFP1 antag: qHTS Assay for Antagonists of the Relaxin Receptor RXFP1 | Relaxin receptor 1 (Homo sapiens), Q9HBX9 | HEK293-RXFP1, relaxin-stimulated cAMP HTRF, 30 min; active compounds read low | activity change, negative = inhibition, % at 57.5 µM | 0.59% of 350,000 active;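 active = activity change of -60% or lower, but not beyond a set lower limit; inconclusive = change between -60% and -40%, or beyond the set limit; inactive = change above -40%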
Target sequence (Q9HBX9 whole entry, looked up): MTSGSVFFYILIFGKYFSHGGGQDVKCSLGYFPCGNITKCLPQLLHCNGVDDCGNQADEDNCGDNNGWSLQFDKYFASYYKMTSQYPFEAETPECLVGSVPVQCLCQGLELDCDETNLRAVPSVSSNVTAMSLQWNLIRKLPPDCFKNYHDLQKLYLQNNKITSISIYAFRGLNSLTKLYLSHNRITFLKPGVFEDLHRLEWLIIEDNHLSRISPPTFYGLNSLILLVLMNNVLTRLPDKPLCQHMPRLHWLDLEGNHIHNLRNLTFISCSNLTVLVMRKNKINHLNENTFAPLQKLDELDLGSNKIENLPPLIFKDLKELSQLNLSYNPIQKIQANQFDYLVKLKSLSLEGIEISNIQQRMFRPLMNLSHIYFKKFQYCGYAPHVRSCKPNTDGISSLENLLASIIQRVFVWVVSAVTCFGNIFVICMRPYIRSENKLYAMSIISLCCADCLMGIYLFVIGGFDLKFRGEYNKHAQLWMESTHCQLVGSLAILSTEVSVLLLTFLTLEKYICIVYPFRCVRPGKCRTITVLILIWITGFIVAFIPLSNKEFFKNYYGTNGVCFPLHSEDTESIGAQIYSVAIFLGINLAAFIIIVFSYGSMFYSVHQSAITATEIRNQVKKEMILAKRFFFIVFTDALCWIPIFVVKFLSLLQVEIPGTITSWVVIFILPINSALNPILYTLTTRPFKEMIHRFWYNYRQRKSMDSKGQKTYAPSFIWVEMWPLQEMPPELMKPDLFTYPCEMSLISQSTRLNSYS
gsp ag: qHTS for Agonist of gsp, the Etiologic Mutation Responsible for Fibrous Dysplasia/McCune-Albright Syndrome: qHTS; 0.13% of 340,000 active; Potency, µM (highest dose often 76.9 µM), usual class: activators; gsp mutant cells, cAMP HTRF, 30 min; active = well fitted activation curve with a large enough effect; inconclusive = small, poorly fitted or top-dose-only effect, or another doubt; inactive = no such curve, though single readings can be large or run the other way; cell line not stated here;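 note: phosphodiesterase inhibitor Ro 20-1724 added with compounds to block cAMP breakdown; nearly all actives have a fitted effect of over 60% in size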
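Cells in DMEM/10% FBS with G418 were pretreated with compounds in DMSO plus […] (300 uM stock) for 30 min at 37C. cAMP was measured by HTRF (cAMP-d2 plus anti-cAMP antibody-K) after 30 min at room temperature.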
RXFP1 agonist: qHTS Assay for Agonists of the Relaxin Receptor RXFP1; Relaxin receptor 1 (Homo sapiens), Q9HBX9; HEK293T-RXFP1 cAMP TR-FRET, 30 min; response scale: percent of porcine relaxin response, buffer zero; Potency, µM (titrated, usually from 57.5 µM), actives largely listed as activators; 0.3% of 370,000 active; AID 2676, 2010; active = well fitted activation curve with a large enough effect; inconclusive = small, poorly fitted or top-dose-only effect; note: nearly all actives have a fitted effect of over 60% in size
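Agonist response is measured as cAMP accumulation in an RXFP1-transfected HEK293T line under PDE4 inhibition. Values are scaled between buffer-only and 29 nM porcine relaxin, and EC50s come from standard Hill equation fits.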
gsp antag: qHTS for Antagonists of gsp, the Etiologic Mutation Responsible for Fibrous Dysplasia/McCune-Albright Syndrome: qHTS. gsp-mutant cells, cAMP HTRF, 30 min. Potency, µM (top dose mostly 76.9 µM), usual class: inhibitors. 0.4% of 340,000 active. AID 624288, 2012; calls by dose curve; cell line not stated here;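 note: intracellular cAMP measured with PDE inhibitor Ro 20-1724 present during compound exposure; nearly all actives have a fitted effect of over 65% in size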
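G418-selected cells were plated in DMEM/10% FBS for 16-24 h at 37C, then treated with compounds plus the PDE inhibitor […] (300 uM solution added) for 30 min at 37C. Intracellular cAMP was measured by HTRF after 30 min lysis at room temperature.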
Of the large screens only hits and unclear results are named; the others gave an inactive call.

Clc1ccccc1N1CCNCC1	none (no result: gsp ag, RXFP1 agonist, gsp antag)
CN(N=Cc1ccc([N+](=O)[O-])cc1)c1ccccn1	none (no result: RXFP1 agonist, gsp antag)
O=C(Nc1ccc(Br)cc1C(=O)c1ccccc1)c1ccccc1	none (no result: gsp ag, gsp antag)
O=c1c(C2CC(c3ccc(-c4ccc(Br)cc4)cc3)Cc3ccccc32)c(O)sc2ccccc12 (stereo not drawn)	RXFP1 antag -72 (no result: gsp ag, RXFP1 agonist, gsp antag)
CSc1ccc(CN2CCN(C(=O)COc3ccc(C)cc3)CC2)cc1	gsp ag 3.2µM
CN(C(=O)c1cccc(N2C(=O)C3C4C=CC(C4)C3C2=O)c1)C1CCCCC1 (stereo not drawn)	none
C=CCc1cc(C=C2C(=O)NC(=O)NC2=O)cc(OC)c1OCc1ccc(C(=O)O)cc1	none
CCc1cc2c(s1)N(CC(=O)OC)C(=O)CN=C2c1ccccc1OC	none
COC(=O)C1=C(c2ccc3ccccc3c2)C[C@@H]2CC[C@H]1N2C	gsp ag inconclusive (no result: RXFP1 antag)
CCN(CC)c1ccc(/C=C2/C(=O)NC(=O)N(CC3CCCO3)C2=O)cc1 (stereo not drawn)	none
O=C(COc1ccc(S(=O)(=O)N2CCCCC2)cc1)N1CCN(Cc2ccccc2)CC1	gsp ag 32µM
O=C1NC(=O)N(Cc2ccccc2)C(=O)/C1=C\c1ccco1	none
CCC1(CCC(C)C)C(=O)NC(=O)NC1=O	none (no result: gsp ag, RXFP1 agonist, gsp antag)
CCc1ccc(CN2CCN(Cc3ccc(SC)cc3)CC2)cc1	RXFP1 antag -62
CCCN(CCC)c1c([N+](=O)[O-])cc(S(N)(=O)=O)cc1[N+](=O)[O-]	RXFP1 antag -73 (no result: gsp ag, RXFP1 agonist, gsp antag)
c1ccc(CCCN2CCN(CCOC(c3ccccc3)c3ccccc3)CC2)cc1	none (no result: RXFP1 antag, gsp ag, RXFP1 agonist)
Sc1ccccc1Cl	none (no result: gsp ag, RXFP1 agonist, gsp antag)
CN1C2CCC(C)(C)C1CC(OC(=O)C(O)(c1cccs1)c1cccs1)C2 (stereo not drawn)	none (no result: gsp ag, RXFP1 agonist, gsp antag)
CCc1ccc(N2C(=O)NC(=O)/C(=C\C=C\c3ccco3)C2=O)cc1	none
CC(C)c1ccc(N2C(=O)NC(=O)/C(=C/C=C/c3ccco3)C2=O)cc1	RXFP1 antag -80
O=C(N[C@H]1N=C(c2ccccc2F)c2cccc3c2N(CC3)C1=O)c1cc2ccccc2[nH]1	none (no result: gsp ag, RXFP1 agonist, gsp antag)
C[C@]12CC[C@H]3[C@@H](CCC4=CC(=O)CC[C@@H]43)[C@@H]1CC[C@@H]2OC(=O)CCC1CCCCC1	none (no result: gsp ag, RXFP1 agonist, gsp antag)
CCN(CC)c1ccc(/C=C2\C(=O)NC(=O)N(Cc3ccco3)C2=O)cc1	RXFP1 antag -66
COC(=O)C1=C(C(=O)OC)C2OC1c1cc3ccccc3cc12	RXFP1 antag -120, gsp ag inconclusive (no result: RXFP1 agonist)
O=C(c1ccc2c3c(cccc13)CC2)C1CCCN(CC2CC2)C1 (stereo not drawn)	RXFP1 antag -63
C=CCc1cc(C=C2C(=O)N(C)C(=O)N(C)C2=O)cc(OCC)c1OCc1ccccc1	RXFP1 antag -77
O=c1cc(C(F)(F)F)c2cc3c4c(c2o1)CCCN4CCC3	gsp ag 10µM
O=C(Nc1ccc(Br)cc1)c1cc(Br)cc(Br)c1O	RXFP1 antag -81 (no result: gsp ag, RXFP1 agonist, gsp antag)
Cc1ccccc1C1=NCC(=O)N(CC(=O)N2CCCCC2)c2sc(C)c(C)c21	gsp antag 7.1µM
Fc1ccc(C(OCCN2CCN(CCCc3ccccc3)CC2)c2ccc(F)cc2)cc1	RXFP1 antag -73 (no result: gsp ag, RXFP1 agonist, gsp antag)
CC(C)(C)NS(=O)(=O)c1ccc(OCC(=O)N2CCN(Cc3ccccc3)CC2)cc1	none
CCO[C@H]1O[C@@H]2OC3(C)CC[C@H]4[C@H](C)CC[C@@H]([C@H]1C)[C@@]24OO3	none (no result: gsp ag, RXFP1 agonist, gsp antag)
Nc1ccccc1C(=O)OCC(O)CO (stereo not drawn)	none (no result: gsp ag, RXFP1 agonist, gsp antag)
Cc1cc2c(C(F)(F)F)cc(=O)oc2c2c1NCCC2	gsp ag 16µM
O=C1NC(=O)N(Cc2ccco2)C(=O)/C1=C/c1cccn1CCOc1ccccc1Cl	RXFP1 antag -61
Cc1ccc(N2C(=O)NC(=O)/C(=C/C=C/c3ccco3)C2=O)cc1	RXFP1 antag -62
C[C@]12CC[C@H]3[C@@H](CCC4=CC(=O)CC[C@@]43C)[C@@H]1CC[C@@H]2C(=O)O	none (no result: gsp ag, RXFP1 agonist, gsp antag)
Cc1[nH]n(-c2ccccc2)c(=O)c1C(c1ccc([N+](=O)[O-])cc1)c1c(C)[nH]n(-c2ccccc2)c1=O	gsp ag inconclusive, gsp antag 25µM
O=C1NC(=O)N(Cc2ccc(F)cc2)C(=O)/C1=C\C=C\c1ccco1	RXFP1 antag -70
CCN(CC)CCc1c[nH]c2ccccc12	none (no result: gsp ag, RXFP1 agonist, gsp antag)
CCc1ccc(C2CCNCC2)cc1	none (no result: gsp ag, RXFP1 agonist, gsp antag)
O=c1[nH]c(=S)[nH]c(O)c1N=Nc1ccc2c(c1)OCCO2	RXFP1 antag -95
C#C[C@]1(O)C=C[C@H]2[C@@H]3CCC4=CC(=O)CC[C@@H]4[C@H]3CC[C@@]21CC	none (no result: gsp ag, RXFP1 agonist, gsp antag)

Compound activity from PubChem BioAssay.
